Bioassay records (PubChem BioAssay)
BJeLR lethal: MLPCN primary cell-based screen for lethality selective to Ras in HRASV12 cells; BJeLR (HRASV12) viability, CellTiter-Glo ATP luminescence, 48 h; inhibition, % (test concentration not listed); actives 0.17% (n = 300,000); in the data active = inhibition above about 50%; inconclusive = no clear call, values can overlap the other calls
PrP 5UTR inh: inhibition of PrP 5' UTR reporter expression. cell-based PrP 5' UTR mRNA reporter, plate reader. inhibition, % (test concentration not listed). actives 0.35% (n = 340,000). AID 488862, 2010; in the data active = inhibition above about 52%
CCHF vOTU inh-1: CCHFV vOTU protease inhibitors, primary screen, biochemical, Pep-AMC substrate, fluorescence; Crimean-Congo hemorrhagic fever virus L polyprotein viral ovarian tumor (vOTU) protease …; inhibition, % at 11.5 µM; actives 0.55% (n = 370,000)
PfHsp40 rescue: rescue of yeast from PfHsp40 toxicity, primary screen, S. cerevisiae, ATP luminescence; S. cerevisiae expressing PfHsp40, growth rescue; growth rescue, % at 12.5 µM; actives 0.68% (n = 340,000); AID 504582, 2011; in the data active = growth rescue above about 28%, passing the limit was not always enough; inconclusive = no clear call, values can overlap the other calls;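 also: yeast W303a lacking pdr1 and pdr3 grown in galactose medium; growth measured after three days at 30 °C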
Y pestis TopoI: Yersinia pestis topoisomerase I inhibitors, primary screen, biochemical, cleavage product accumulation, plate reader, single point; DNA topoisomerase I (Yersinia pestis CO92); actives 0.064% (n = 360,000); Y. pestis Topo-I cleavage product accumulation; activity, % at 10 µM; AID 504884, 2011; in the data active = activity above about 50%, passing the limit was not always enough; inconclusive = no clear call, values can overlap the other calls
PrPC surface inh: inhibitors of human cell surface prion protein PrPC, primary screen, cell-based, TR-FRET; AID 720596, 2013; Major prion protein (Homo sapiens), P04156; actives 0.43% (n = 370,000); TR-FRET read-out; inhibition, % at 13.8 µM; in the data active = inhibition above about 24%
CCHF vOTU inh-2: CCHFV vOTU protease inhibitors, confirmation, biochemical, Pep-AMC substrate, fluorescence. shares compounds with CCHF vOTU inh-1. Recombinant CCHFV vOTU. inhibition, % at 11.5 µM. actives 17% (n = 1,900)
Hits are given with their value; - = inactive; ? = inconclusive; . = no result shown. This is a sample that favours compounds with a hit; in the whole collection about 2% have one here. Rule as the data show it, unless noted: active = inhibition above about 30%; inactive = the rest.

SMILES | BJeLR lethal | PrP 5UTR inh | CCHF vOTU inh-1 | PfHsp40 rescue | Y pestis TopoI | PrPC surface inh | CCHF vOTU inh-2
CCCCCc1cccc2[nH]cc(-c3ccccc3)c12 | . | . | - | . | . | - | .
COc1ccccc1NS(=O)(=O)c1cccc(-n2c(O)c(C=Nc3ccccc3C(=O)O)c3ccccc3c2=O)c1 | - | - | 38 | - | - | - | 37
O=C(C[C@@H]1C/C=C/CCCC(=O)O[C@H](c2ccccc2)CNC1=O)N[C@H](CO)Cc1ccccc1 | . | - | 31 | - | - | - | -
COc1ccc(C(=O)Nc2cccc(/C=C(\CCC(=O)O)c3nc4ccccc4s3)c2)cc1 | - | - | - | - | - | - | .
O=C(c1cccc(F)c1)N1CCC(N2CCCCCC2)CC1 | - | - | - | - | - | - | .
COC1=C[C@H](C(=O)NCc2ccc(Br)cc2)C(C)C(c2ccccc2)CC1=O (stereo not given in full) | . | . | - | . | . | - | .
NC(=S)N=Nc1c(O)cc(O)c2[nH]c(=O)ccc12 | . | - | 87 | - | - | - | 90
Cc1ccc(C)c(S(=O)(=O)/N=C2\C=C(NS(=O)(=O)c3ccccc3)C(=O)c3ccccc32)c1 | - | - | 30 | - | - | - | -
Cc1ccc(/C=N/Nc2nncn2N)cc1 | - | - | 87 | - | - | - | -
C[C@H]1CN([C@@H](C)CO)C(=O)CCCn2cc(nn2)CO[C@@H]1CN(C)S(=O)(=O)c1cn(C)cn1 | . | . | - | . | . | - | .
CCN(CC)C(=O)[C@H]1C[C@@H]2[C@H](C[C@@H](c3ccccc3)[C@H]1C)N(c1ccc(F)cc1)C(=O)N2CCCOc1ccccc1 | . | . | - | . | . | - | .
CC(=O)Nc1c([N+](=O)[O-])cc2c3c(cccc13)CC2 | . | . | 33 | . | . | - | -
Cc1nc2c(C(=O)NCCC(C)C)c[nH]n2c(=O)c1Cc1ccccc1F | - | - | 41 | - | - | - | -
CNC(=O)Nc1cccc(-c2cc(-c3c(Cl)cccc3Cl)no2)c1 | - | - | - | - | - | - | .
COc1ccccc1C(=O)NC(=S)Nc1ccccc1N1CCCC1 | - | - | 41 | - | - | - | -
CCOC(=O)C1=CCN(S(=O)(=O)c2ccc([N+](=O)[O-])cc2)C1c1ccc(C)cc1 (stereo not given) | . | . | - | . | . | - | .
CCC(C)n1c(NC(=O)c2ccccc2)c(C#N)c2nc3ccccc3nc21 (stereo not given) | - | - | 94 | - | - | - | 68
CC(=O)C1(C(=O)N2CCOCC2)CC(c2ccccc2C(F)(F)F)=NO1 (stereo not given) | . | . | - | . | . | - | .
CCCCn1c(NC(=O)c2ccccc2)c(C#N)c2nc3ccccc3nc21 | . | - | 121 | - | - | - | 90
COc1cc(N)c2ncccc2c1SC | . | . | - | . | - | - | .
CCCCC[n+]1ccn(C2=C([O-])c3ccccc3C(=O)/C2=N\S(=O)(=O)c2ccc(Br)cc2)c1 | - | - | - | - | - | - | .
Cc1cc(SCC(=O)NC2CC2)nc2ccccc12 | . | - | 40 | - | - | - | -
COc1ccc(/C=N/Nc2ncnc(Cl)c2N)cc1OC | - | - | - | - | - | - | .
CCOC(=O)C1=C(C)OC(=CC=Cc2ccccc2)C1=O | . | . | 30 | . | - | - | -
COC(=O)N/N=C/c1cc(Br)ccc1O | - | - | - | - | - | - | .
SMILES | BJeLR lethal | PrP 5UTR inh | CCHF vOTU inh-1 | PfHsp40 rescue | Y pestis TopoI | PrPC surface inh | CCHF vOTU inh-2
COc1ccc(/C=N\NC(=O)Cc2cccs2)c(OC)c1OC | . | . | - | . | . | - | .
CC(COc1ccc(OC(F)(F)F)cc1)CN1CCC(C(O)(c2ccccc2)c2ccccc2)CC1 (stereo not given) | . | . | - | . | . | - | .
COc1ccc(OC)c(S(=O)(=O)Oc2ccc(N)c3ccccc23)c1 | - | - | 30 | - | - | - | -
O=C(Cn1cnc2ccccc2c1=O)N1CCN(Cc2ccc(F)cc2)CC1 | . | . | - | . | . | - | .
CC(C)C1S/C(=N/N=C/c2cccs2)NC1=O (stereo not given) | - | - | 35 | - | - | - | -
Nc1cccc2c1C(=O)N(Cc1cccc(Cl)c1)C2=O | - | - | - | - | - | - | .
O=C1NC(=O)/C(=C/c2cccc3ccccc23)S1 | - | - | - | - | - | - | .
CC(C)[n+]1ccn(C2=C([O-])c3ccccc3C(=O)/C2=N\S(=O)(=O)c2ccccc2)c1 | - | - | 33 | - | - | - | 31
Nn1cnnc1N/N=C/c1ccc(F)cc1 | - | - | 92 | - | - | - | -
O=C1Cc2ccccc2C(=O)N1Cc1cccc(Cl)c1 | - | - | 64 | - | - | - | 54
O=S1(=O)N=C(N(CCO)/N=C/c2ccncc2)c2ccccc21 | - | - | 30 | - | - | - | -
Cc1cc(NS(=O)(=O)c2ccc(NC(=O)COc3c(C)cc(Br)cc3C)cc2)no1 | - | - | 31 | - | - | - | -
COc1ccc(S(=O)(=O)N(C)C[C@@H]2Oc3cc(C#CC4CCCCC4)ccc3S(=O)(=O)N([C@@H](C)CO)C[C@@H]2C)cc1 | . | . | 32 | . | - | - | -
COc1ccc(C2/C(=C(/O)c3ccccc3)C(=O)C(=O)N2CCN2CCOCC2)c(OC)c1 (stereo not given) | - | - | - | - | - | - | .
CCN(CC)C(=O)c1oc(=O)c2ccccc2c1-c1ccc(C)cc1 | . | . | - | . | . | - | .
N#Cc1ccc(NC(=O)OC2CCC23CCC(c2ccccc2)CC3)cc1 (stereo not given) | . | . | - | . | . | - | .
CCCCNc1c(-c2ccc(SC3CCCCC3)cc2)nc2ccccn12 | - | - | - | - | - | - | .
